# PubChem BioAssay
# Values joined by “and” are separate entries in the source; they are usually repeats but may differ in a detail not shown here. Equal values may be shown once. Records with an inconclusive call do not appear. Where a structure was tested more than once in an assay, its records may differ in their call. Active and inactive are the calls of the source. Unless noted, no stated cut-off is given here; in the data, active means inhibition above about 80%; inactive means the rest.
# Experiments:
# [1] = biological target: 6-phosphogluconate dehydrogenase, decarboxylating (Homo sapiens) (UniProt P52209); assay: inhibition of human phosphogluconate dehydrogenase – biochemical, recombinant enzyme, NADPH absorbance, primary screen (AID 1159550;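 active means at least 20% inhibition of 6-phosphogluconate dehydrogenase activity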); settings: recombinant 6PGD, NADPH absorbance 341 nm; at 10 µM; stronger effect = higher value
# Sequence of 6-phosphogluconate dehydrogenase, decarboxylating (Homo sapiens) (P52209 whole entry, looked up): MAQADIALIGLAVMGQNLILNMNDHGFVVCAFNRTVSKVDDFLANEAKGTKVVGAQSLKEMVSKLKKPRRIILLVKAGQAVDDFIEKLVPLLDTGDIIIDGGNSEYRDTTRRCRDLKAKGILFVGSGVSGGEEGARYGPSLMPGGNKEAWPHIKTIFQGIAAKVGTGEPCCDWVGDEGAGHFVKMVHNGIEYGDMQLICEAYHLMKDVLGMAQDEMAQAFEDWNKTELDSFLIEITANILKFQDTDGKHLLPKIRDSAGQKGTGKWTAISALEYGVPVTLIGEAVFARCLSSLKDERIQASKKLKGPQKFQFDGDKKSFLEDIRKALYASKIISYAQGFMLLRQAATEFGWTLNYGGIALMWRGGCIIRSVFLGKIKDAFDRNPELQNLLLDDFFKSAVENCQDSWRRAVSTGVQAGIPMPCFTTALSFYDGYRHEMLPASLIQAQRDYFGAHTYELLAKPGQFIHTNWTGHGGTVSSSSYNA
# [2] = viability loss in pontine glioma line – cell-based, JHH-DIPG-1, MIPE4.0, CellTiter-Glo, qHTS, dose response (AID 1347062; cut-off not given, nearly all actives have AC50 up to about 27 µM;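 on AC50: cells exposed to compound for two days before readout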); settings: JHH-DIPG-1 viability, CellTiter-Glo ATP luminescence
# [3] = viability loss in pontine glioma line – cell-based, SU-DIPG-IV, MIPE4.0, CellTiter-Glo, qHTS, dose response (AID 1347063; cut-off not given, nearly all actives have AC50 up to about 30 µM;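 further: compound exposure lasted 48 hours before the viability readout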); settings: CellTiter-Glo ATP luminescence
# [4] = biological target: NAD(+) hydrolase SARM1 (Homo sapiens) (UniProt Q6SZW1); assay: blocking NAD cleavage by SARM1 SAM-TIR – cell lysate, NAD-Glo luminescence (AID 1508614;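 active means compound whose remaining NAD level is above about 45 nM, limit read from the data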); settings: SAM-TIR HEK293T lysate NADase, at 1 µM, stronger effect = higher value
# Sequence of NAD(+) hydrolase SARM1 (Homo sapiens) (Q6SZW1 whole entry, looked up, the tested form may be a part): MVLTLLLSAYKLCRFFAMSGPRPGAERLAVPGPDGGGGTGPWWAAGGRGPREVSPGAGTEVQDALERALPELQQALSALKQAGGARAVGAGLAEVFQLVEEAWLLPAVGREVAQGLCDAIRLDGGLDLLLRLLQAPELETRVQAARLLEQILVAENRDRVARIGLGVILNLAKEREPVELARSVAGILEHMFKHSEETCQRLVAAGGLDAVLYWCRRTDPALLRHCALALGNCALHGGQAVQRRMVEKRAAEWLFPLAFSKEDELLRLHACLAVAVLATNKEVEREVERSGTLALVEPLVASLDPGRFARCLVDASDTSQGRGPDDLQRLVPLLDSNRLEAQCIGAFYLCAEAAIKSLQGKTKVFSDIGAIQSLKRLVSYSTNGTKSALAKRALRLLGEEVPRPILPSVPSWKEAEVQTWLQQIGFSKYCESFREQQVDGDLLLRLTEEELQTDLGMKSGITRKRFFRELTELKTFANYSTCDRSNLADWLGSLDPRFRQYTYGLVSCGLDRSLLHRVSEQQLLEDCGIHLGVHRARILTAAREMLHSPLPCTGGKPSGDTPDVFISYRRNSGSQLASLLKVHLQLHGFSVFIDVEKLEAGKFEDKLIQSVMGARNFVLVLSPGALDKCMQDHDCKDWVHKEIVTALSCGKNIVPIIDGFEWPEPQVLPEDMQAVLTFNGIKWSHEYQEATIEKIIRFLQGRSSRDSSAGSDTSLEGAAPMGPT
# [5] = biological target: Mitogen-activated protein kinase 7 (Homo sapiens) (UniProt Q13164); assay: Gal4-ERK5 driven luciferase induction – cell-based, HTS, primary screen (AID 1508626;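 active means luciferase signal above three times the same-plate solvent-only control wells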;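 further: luciferase driven by Gal4-ERK5 fusion binding five Gal4 sites before minimal TATA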); settings: HeLa Gal4-ERK5 transactivation, 18 h, at 5 µM, stronger effect = higher value
# Sequence of Mitogen-activated protein kinase 7 (Homo sapiens) (Q13164 whole entry, looked up, the tested form may be a part): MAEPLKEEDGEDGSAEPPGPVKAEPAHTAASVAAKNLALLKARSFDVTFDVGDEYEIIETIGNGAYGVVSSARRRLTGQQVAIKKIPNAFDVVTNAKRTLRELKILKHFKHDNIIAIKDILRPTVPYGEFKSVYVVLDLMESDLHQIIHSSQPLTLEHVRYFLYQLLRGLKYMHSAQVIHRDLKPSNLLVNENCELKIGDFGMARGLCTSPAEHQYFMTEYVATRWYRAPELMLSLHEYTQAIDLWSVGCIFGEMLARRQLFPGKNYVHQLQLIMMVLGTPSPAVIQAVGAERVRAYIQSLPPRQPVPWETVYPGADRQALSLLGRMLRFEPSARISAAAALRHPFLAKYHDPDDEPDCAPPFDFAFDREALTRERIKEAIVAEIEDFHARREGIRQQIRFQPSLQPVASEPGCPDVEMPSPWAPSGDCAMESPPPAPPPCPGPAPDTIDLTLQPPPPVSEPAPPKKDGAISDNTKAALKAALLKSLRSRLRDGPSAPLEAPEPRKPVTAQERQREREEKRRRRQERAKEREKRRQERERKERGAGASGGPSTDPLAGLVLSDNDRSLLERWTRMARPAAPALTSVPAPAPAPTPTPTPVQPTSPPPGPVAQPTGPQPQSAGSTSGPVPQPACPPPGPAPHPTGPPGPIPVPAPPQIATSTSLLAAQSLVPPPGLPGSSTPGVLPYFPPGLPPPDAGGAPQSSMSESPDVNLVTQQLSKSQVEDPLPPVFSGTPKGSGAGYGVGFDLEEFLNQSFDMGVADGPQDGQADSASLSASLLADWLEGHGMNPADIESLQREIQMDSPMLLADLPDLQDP
# [6] = growth inhibition, single agent or in combination, cell-based, chromothripsis tumors, cisplatin or BGB combos (AID 1671449); settings: LFS_MB_P medulloblastoma cells;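 further: cells exposed for 96 hours; 0% = vehicle DMSO and 100% = killing by high DMSO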
# [7] = growth inhibition, single agent and combos, cell-based, chromothripsis tumors, cisplatin or BGB combos (AID 1671450); settings: HDN33 neuroblastoma cells, stronger effect = higher value;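 further: cells exposed to compound for four days; 0% = vehicle DMSO and 100% = cell killing by high DMSO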
# [8] = growth inhibition, single agents and combos, ICB984, cell-based, cisplatin or BGB combos, synergistic combos for chromothripsis tumors (AID 1671451; call rule not given here;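 further: cells exposed for 96 hours before readout; 0% = vehicle DMSO and 100% = killing by high DMSO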); settings: ICB984 medulloblastoma cells, drug combinations, stronger effect = higher value
# [9] = growth inhibition, single agents and combos, LFS_MB_1R, cell-based, cisplatin or BGB combos, synergistic combos for chromothripsis tumors (AID 1671452); settings: LFS_MB_1R medulloblastoma cells, stronger effect = higher value;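 further: cells exposed for 96 hours before readout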
# [10] = growth inhibition, single agents and combos, HTB85, cell-based, BGB or cisplatin IC20 combos, synergistic combos for chromothripsis tumors (AID 1671453); settings: HTB85 osteosarcoma cells, drug combinations, stronger effect = higher value;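 further: cells exposed for 96 hours before readout; 0% = vehicle DMSO and 100% = high DMSO killing control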
# [11] = growth inhibition, MDA-MB-436, cell-based, BGB or cisplatin combos, synergistic combos for chromothripsis tumors (AID 1671458; call rule not given here;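 further: cells exposed for 96 hours; 0% = vehicle DMSO and 100% = killing by high DMSO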); settings: MDA-MB-436 breast carcinoma growth inhibition, drug combinations, stronger effect = higher value
# [12] = BT084 cell growth, single and combined drugs, ICGC_MB145, cisplatin and BGB IC40 combos (AID 1671461); settings: BT084 medulloblastoma cells, drug combinations, stronger effect = higher value;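 further: cells exposed to drugs for 96 hours; 0% = vehicle DMSO and 100% = high DMSO full killing control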
# [13] = RCMB18 cell growth, single agent and combined, cisplatin and BGB IC40 combos (AID 1671462); settings: RCMB18 medulloblastoma cells, stronger effect = higher value;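 further: cells exposed to compound for four days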
# [14] = CRL1545 cell growth, single agent and combined, cisplatin and BGB IC20 combos (AID 1671464); settings: CRL1545 osteosarcoma cells, stronger effect = higher value;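 further: cells exposed to compound for 96 hours before readout; 0% = vehicle DMSO and 100% = high DMSO killing control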
# [15] = compounds altering viability of human ES cells (AID 493140; call rule not given here;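 further: cells exposed to compounds for four days before counting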); settings: human embryonic stem cell survival screen; stronger effect = higher value
# [16] = P. berghei load reduction in hepatocytes – cell-based, HepG2, luciferase luminescence, HepG2 viability, primary screen (AID 624349; in the data active means parasite load remaining mostly below about 12%, no sharp cut-off; inactive means mostly above about 10%;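 further: 100% = mean of DMSO negative control wells on the same plate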); settings: P. berghei liver stage in HepG2, luciferase luminescence, concentration not given here; parasite load remaining: stronger effect = lower value; viability: measured here: HepG2 viability without parasites
# [17] = viability loss in pontine glioma line – cell-based, SU-DIPG-XIII, MIPE4.0, CellTiter-Glo, qHTS, dose response (AID 1347061; cut-off not given, nearly all actives have AC50 up to about 37 µM;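 further: cells exposed to compound for 48 hours before readout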); settings: CellTiter-Glo ATP luminescence
# [18] = viability loss with induced miR-34 in A549 – imaging, A549 dox-inducible miR-34, nuclei and caspase counts, primary screen (AID 1347080;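 active means compounds whose cell count with miR-34 switched on is under 0.7 times the count with it off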); settings: A549 miR-34 inducible, Hoechst nuclei count, 48 h
# [19] = measured here: combination with BGB IC40, at 0.05 µM
# [20] = measured here: with BGB IC20 combination, at 0.5 µM
# [21] = measured here: with cisplatin IC20 combination, at 0.5 µM
# [22] = measured here: combination with cisplatin, at 0.5 µM
smiles,measurement,setting,value
COc1cc([C@@H]2c3cc4c(cc3[C@@H](O[C@@H]3O[C@@H]5CO[C@@H](c6cccs6)O[C@H]5[C@H](O)[C@H]3O)[C@H]3COC(=O)[C@H]23)OCO4)cc(OC)c1O,inhibition,[1],-2.92% (inactive)
same,AC50,[2],13.2 µM (active)
same,AC50,[3],0.332 µM (active)
same,remaining NAD,[4],10 nM (inactive)
same,luciferase signal,[5],72 AU (inactive)
same,inhibition,"[6]; at 0.5 µM, stronger effect = higher value",-18.8% (inactive) and -25.9% (inactive)
same,inhibition,"[6]; measured here: combination with BGB IC20, at 0.005 µM",-25.8% and -10.9%
same,inhibition,"[6]; measured here: combination with BGB IC40, at 0.005 µM",-33.2% and -18.4%
same,inhibition,[6]; [19],-33.7% and -25%
same,inhibition,"[6]; measured here: combination with cisplatin, at 0.5 µM, stronger effect = higher value",-32.6% and -15.4%
same,inhibition,"[6]; measured here: combination with cisplatin, at 5 µM, stronger effect = higher value",28.9% and -5.22%
same,inhibition,"[7]; BGB combo, at 5 µM",78% and 92.3%
same,inhibition,[7]; at 0.5 µM,53.6% (inactive) and 64.1% (inactive)
same,inhibition,"[7]; cisplatin combo, at 5 µM",82.1% and 93.8%
same,inhibition,[7]; [20],46.9% and 59.7%
same,inhibition,[7]; [21],51% and 63.1%
same,inhibition,"[7]; single agent, at 5 µM",88% and 95.5%
same,inhibition,"[8]; BGB IC20 combo, at 0.005 µM",20.5% and 3.66%
same,inhibition,"[8]; BGB IC40 combo, at 0.005 µM",-28.7% and -5.88%
same,inhibition,"[8]; BGB IC40 combo, at 0.05 µM",-11.6% and -12.3%
same,inhibition,[8]; at 0.5 µM,-25.1% (inactive) and -14.4% (inactive)
same,inhibition,"[8]; cisplatin combo, at 0.05 µM",-14.7% and -16.3%
same,inhibition,"[8]; cisplatin combo, at 0.5 µM",-25.3% and 3.4%
same,inhibition,"[8]; cisplatin combo, at 5 µM",-14.6% and 1.51%
same,inhibition,"[8]; measured here: 5 uM single agent, at 5 µM",-8.36% and -4.68%
same,inhibition,[9]; at 0.5 µM,-4.7% (inactive) and -8.97% (inactive)
same,inhibition,[9]; [19],1.41% and -17.3%
same,inhibition,[9]; [22],10.9% and 4.47%
same,inhibition,"[9]; measured here: combination with cisplatin, at 5 µM",22.9% and 27.7%
same,inhibition,[10]; at 0.5 µM,63.9% (inactive) and 81.2% (active)
same,inhibition,"[10]; measured here: with BGB IC20, at 0.5 µM",57.1% and 81.5%
same,inhibition,"[10]; measured here: with BGB IC20, at 5 µM",98.1% and 98.9%
same,inhibition,"[10]; measured here: with cisplatin IC20, at 0.5 µM",63.4% and 77.7%
same,inhibition,"[10]; measured here: with cisplatin IC20, at 5 µM",99.6% and 99.8%
same,inhibition,"[10]; single agent, at 5 µM",99.4% and 99.7%
same,inhibition,[11]; at 0.5 µM,49.3% (inactive) and 53.1% (inactive)
same,inhibition,"[11]; measured here: BGB combination, at 0.5 µM",36% and 34.4%
same,inhibition,"[11]; measured here: BGB combination, at 5 µM",73.1% and 71.2%
same,inhibition,"[11]; measured here: cisplatin combination, at 0.5 µM",49.6% and 58.2%
same,inhibition,"[11]; measured here: cisplatin combination, at 5 µM",83.3% and 88.6%
same,inhibition,[12]; at 0.5 µM,-19.6% (inactive) and -7.59% (inactive)
same,inhibition,"[12]; cisplatin combination, at 0.5 µM",12.3% and 2.14%
same,inhibition,"[12]; cisplatin combination, at 5 µM",27.6% and 23.9%
same,inhibition,"[12]; measured here: BGB IC40 combination 0.05 uM, at 0.05 µM",-12.5% and 39.7%
same,inhibition,"[12]; single agent, at 5 µM",19.5% and 27.4%
same,inhibition,[13]; at 0.5 µM,-23.3% (inactive) and -2.62% (inactive)
same,inhibition,"[13]; cisplatin combo, at 5 µM",23% and 40.9%
same,inhibition,"[13]; measured here: BGB IC40 combination, at 0.05 µM",-29.1% and -17.5%
same,inhibition,[13]; [22],-8.55% and 20.3%
same,inhibition,"[13]; single agent, at 5 µM",28.8% and 46%
same,inhibition,[14]; at 0.5 µM,44.9% (inactive) and 71.7% (inactive)
same,inhibition,[14]; [20],41.5% and 64%
same,inhibition,[14]; [21],45.4% and 75.2%
same,inhibition,"[14]; single agent, at 0.05 µM",4.76% and 55.4%
same,inhibition,"[14]; single agent, at 5 µM",98% and 98.8%
C=C(C)[C@@H]1CC[C@]2(C(=O)O)CC[C@]3(C)[C@H](CC[C@@H]4[C@@]5(C)CC[C@H](O)C(C)(C)[C@@H]5CC[C@]43C)[C@@H]12,survival,[15],9.75 (inactive)
same,parasite load remaining,[16],-8.09% (active) and 64% (inactive)
same,viability,[16],99.2% and 78.2%
same,inhibition,[1],0.445% (inactive)
same,outcome,[17],inactive
same,outcome,[2],inactive
same,outcome,[3],inactive
same,fold change,"[18]; stronger effect = lower value, cell number ratio, induced over uninduced",0.792 (inactive) and 1.12 (inactive)
same,fold change,[18]; measured here: relative caspase fold change +Dox/-Dox,1.41 and 0.964
same,cell count,"[18]; measured here: total cells with miR-34 induction, stronger effect = lower value",5780 and 2010
same,cell count,[18]; measured here: total cells without miR-34 induction,7300 and 1790
same,luciferase signal,[5],64 AU (inactive)
